Reference: the supplement of paper PMC10849652
About 7,900 targets were measured; listed, in parts, are those with a hit and a random draw of the rest. About 0.6% of all pairs of compound and target were hits.

Experiments:
Experiment in all cases: log2 fold change, soluble protein after heating vs DMSO (PISA); higher = thermal stabilisation; K562 cells, 10 uM, 30 min; active = over 0.2 and 3.5 SD of the protein, either way, in both replicates (recomputed)
[1] = compound: CC1=C(C=C(C=C1)NC(=O)C2=CC(=CC=C2)C(C)(C)C#N)NC3=CC4=C(C=C3)N=CN(C4=O)C
Outline: (§1)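 Values are thermal stability changes relative to control samples and are taken from duplicates. They are stated as log2 fold changes. Before quantification by TMTpro 16plex LC-MS/MS with equalised channel sums, K562 cells at 2×10^6 cells/mL were treated with 10 μM compound for 30 min, heated in aliquots for 3 min across 48°C-58°C, pooled, extracted in PBS with 0.5% NP-40 at 4°C, and centrifuged at 21,000xg for 90 min to give the soluble supernatant.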

[2] = compound: CC1=C(C=C(C=C1)NC(=O)C2=CC(=CC=C2)N(C)C)NC(=O)C3=CC=C(C=C3)O
Outline: as §1

[3] = compound: CC1=CC=C(C=C1)SC2=C3C=C(SC3=CN=C2)C(=O)N
Outline: as §1

[4] = compound: CC1=NC(=CC=C1)C2=C(N=C(N2)C(C)(C)C)C3=CC4=NC=CN=C4C=C3
Outline: as §1

Nexturastat A = compound: CCCCN(Cc1ccc(C(=O)NO)cc1)C(=O)Nc1ccccc1 [Nexturastat A]
Outline: as §1

vemurafenib = compound: CCCS(=O)(=O)Nc1ccc(F)c(C(=O)c2c[nH]c3ncc(-c4ccc(Cl)cc4)cc23)c1F [vemurafenib]
Outline: as §1

[5] = compound: CCCS(=O)(=O)Nc1ccc(F)c(C(=O)c2c[nH]c3ncc(Cl)cc23)c1F
Outline: as §1

[6] = compound: CCCc1cc(C)[nH]c(=O)c1CNC(=O)c1cc(-c2ccnc(N3CCN(C)CC3)c2)cc2c1cnn2C(C)C
Outline: as §1

givinostat = compound: CCN(CC)Cc1ccc2cc(COC(=O)Nc3ccc(C(=O)NO)cc3)ccc2c1 [givinostat]
Outline: as §1

barasertib = compound: CCN(CCCOc1ccc2c(Nc3cc(CC(=O)Nc4cccc(F)c4)[nH]n3)ncnc2c1)CCOP(=O)(O)O [barasertib]
Outline: as §1

[7] = compound: CC[C@@H]1C(=O)N(C)c2cnc(Nc3ccc(C(=O)NC4CCN(C)CC4)cc3OC)nc2N1C1CCCC1
Outline: as §1

volasertib = compound: CC[C@@H]1C(=O)N(C)c2cnc(Nc3ccc(C(=O)N[C@H]4CC[C@H](N5CCN(CC6CC6)CC5)CC4)cc3OC)nc2N1C(C)C [volasertib]
Outline: as §1

epoxomicin = compound: CC[C@H](C)[C@@H](C(=O)N[C@@H]([C@@H](C)O)C(=O)N[C@@H](CC(C)C)C(=O)[C@]1(CO1)C)NC(=O)[C@H]([C@@H](C)CC)N(C)C(=O)C [epoxomicin]
Outline: as §1

[8] = compound: CCn1c(C(=O)N(C2CC2)C2CC2)cc2c3c(ncn3C)c(Nc3cc(C)n(C)n3)nc21
Outline: as §1

[9] = compound: CCn1cc(-c2ccnc3[nH]c(-c4cccc(CN(C)C)c4)cc23)c(-c2ccc(NC(=O)N(C)C)cc2)n1
Outline: as §1

[10] = compound: CN(C)CC(=O)Nc1ccc2[nH]c(=O)c3ccccc3c2c1
Outline: as §1

rosiglitazone = compound: CN(CCOC1=CC=C(C=C1)C[C@H]2C(=O)NC(=O)S2)C3=CC=CC=N3 (racemic) [rosiglitazone]
Outline: as §1

[11] = compound: CN1C2=C(C3=C1C(=O)N(N=C3)CC4=CC(=CC=C4)N)SC(=C2)S(=O)C
Outline: as §1

[12] = compound: CN1CCC(CNc2ccc3ncc(-c4cccc(OC(F)(F)F)c4)n3n2)CC1
Outline: as §1

[13] = compound: CC[C@H](C)N1C=C(C2=C(C=C(C=C21)C3=CN=C(C=C3)N4CCNCC4)C(=O)NCC5=C(C=C(NC5=O)C)C)C
Outline: as §1

Measured: log2 fold change

ALKBH4 (UniProt Q9NXW9)
inactive: [1] 0.071 | [2] -0.008 | [3] -0.015 | [4] 0.019 | Nexturastat A -0.125 | vemurafenib -0.048 | [5] 0.032 | [6] -0.015 | givinostat -0.05 | barasertib -0.016 | [7] -0.064 | volasertib -0.263 | epoxomicin 0.117 | [8] -0.02 | [9] -0.023 | [10] 0.056 | rosiglitazone 0.037 | [11] -0.077 | [12] -0.082

APAF1 (UniProt O14727)
Chain of UniProt O14727 (O14727 whole entry, looked up): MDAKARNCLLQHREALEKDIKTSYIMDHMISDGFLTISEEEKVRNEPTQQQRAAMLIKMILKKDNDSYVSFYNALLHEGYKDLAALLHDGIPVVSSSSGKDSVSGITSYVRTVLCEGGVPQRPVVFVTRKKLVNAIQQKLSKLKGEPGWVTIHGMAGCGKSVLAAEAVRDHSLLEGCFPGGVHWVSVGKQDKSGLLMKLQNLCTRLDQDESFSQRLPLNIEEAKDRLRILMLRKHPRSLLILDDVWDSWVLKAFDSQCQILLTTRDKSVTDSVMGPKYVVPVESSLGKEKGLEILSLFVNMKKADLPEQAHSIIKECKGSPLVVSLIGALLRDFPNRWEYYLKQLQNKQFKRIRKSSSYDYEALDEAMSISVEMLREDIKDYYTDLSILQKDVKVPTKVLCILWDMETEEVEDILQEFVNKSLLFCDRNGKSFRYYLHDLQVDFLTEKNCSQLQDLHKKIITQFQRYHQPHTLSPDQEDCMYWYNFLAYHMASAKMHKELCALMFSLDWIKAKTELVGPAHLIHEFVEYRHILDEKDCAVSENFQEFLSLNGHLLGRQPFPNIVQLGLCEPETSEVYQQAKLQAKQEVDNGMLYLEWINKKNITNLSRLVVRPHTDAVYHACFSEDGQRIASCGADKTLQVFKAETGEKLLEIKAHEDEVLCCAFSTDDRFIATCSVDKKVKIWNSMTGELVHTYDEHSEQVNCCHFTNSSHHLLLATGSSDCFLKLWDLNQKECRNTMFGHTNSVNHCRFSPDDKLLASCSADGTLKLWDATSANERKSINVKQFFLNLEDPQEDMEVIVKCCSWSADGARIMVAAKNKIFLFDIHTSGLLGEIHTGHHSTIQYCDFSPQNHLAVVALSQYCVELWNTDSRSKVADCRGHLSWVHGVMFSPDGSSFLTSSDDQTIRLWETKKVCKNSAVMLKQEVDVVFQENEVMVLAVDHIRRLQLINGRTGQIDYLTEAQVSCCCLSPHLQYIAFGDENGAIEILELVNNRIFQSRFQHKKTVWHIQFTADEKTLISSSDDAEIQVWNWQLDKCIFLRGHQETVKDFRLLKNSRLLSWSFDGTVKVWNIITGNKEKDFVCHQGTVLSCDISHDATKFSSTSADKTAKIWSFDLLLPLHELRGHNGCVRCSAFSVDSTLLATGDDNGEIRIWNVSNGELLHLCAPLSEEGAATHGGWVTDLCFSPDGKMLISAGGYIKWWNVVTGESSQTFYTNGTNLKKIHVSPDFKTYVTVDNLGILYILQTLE
inactive: [1] 0.023 | [2] 0.014 | [3] -0.003 | [4] -0.125 | Nexturastat A 0.056 | vemurafenib -0.006 | [5] -0.068 | [6] -0.1 | [7] -0.123 | volasertib -0.076 | [13] 0.187 | epoxomicin -0.045 | [8] -0.231 | [9] -0.009 | [10] 0.037 | [11] 0.148 | [12] -0.088
active: givinostat 0.395

ARL3 (UniProt P36405)
inactive: [1] -0.016 | [2] 0.018 | [3] 0.016 | [4] 0.025 | Nexturastat A -0.063 | vemurafenib 0.002 | [5] 0.059 | [6] -0.033 | givinostat 0.005 | barasertib -0.022 | [7] 0.036 | volasertib 0.046 | [13] 0.001 | epoxomicin -0.01 | [8] -0.001 | [9] -0.005 | [10] -0.014 | rosiglitazone 0.008 | [11] -0.098 | [12] -0.018

BRD8 (UniProt Q9H0E9)
inactive: [1] 0.002 | [2] 0.026 | [3] -0.01 | [4] 0.017 | Nexturastat A -0.098 | vemurafenib 0.027 | [5] 0.01 | [6] 0.002 | givinostat -0.153 | barasertib -0.026 | [7] 0.038 | volasertib -0.044 | [13] -0.013 | epoxomicin 0.039 | [8] 0.035 | [9] 0.043 | [10] -0.044 | rosiglitazone 0.003 | [11] 0.025 | [12] -0.063

AIF1 (UniProt P55008)
inactive: [1] -0.042 | [2] -0.039 | [3] -0.056 | Nexturastat A 0.048 | vemurafenib -0.112 | [5] 0 | givinostat -0.057 | barasertib -0.102 | volasertib 0.047 | [8] 0.078 | [10] 0.01 | rosiglitazone -0.045
active: epoxomicin -0.727

BRD3 (UniProt Q15059)
active: givinostat -0.842 | [7] 1.63 | volasertib 1.46 | [9] 0.681
inactive: [1] 0.261 | [2] 0.008 | [3] 0.035 | [4] -0.003 | vemurafenib 0.198 | [5] -0.048 | [6] -0.017 | barasertib -0.339 | [13] -0.088 | [8] -0.065 | [10] 0.073 | rosiglitazone 0.019 | [11] -0.143 | [12] 0.106

ALDH2 isoform 2 (UniProt P05091)
Chain of UniProt P05091 (P05091 whole entry, looked up): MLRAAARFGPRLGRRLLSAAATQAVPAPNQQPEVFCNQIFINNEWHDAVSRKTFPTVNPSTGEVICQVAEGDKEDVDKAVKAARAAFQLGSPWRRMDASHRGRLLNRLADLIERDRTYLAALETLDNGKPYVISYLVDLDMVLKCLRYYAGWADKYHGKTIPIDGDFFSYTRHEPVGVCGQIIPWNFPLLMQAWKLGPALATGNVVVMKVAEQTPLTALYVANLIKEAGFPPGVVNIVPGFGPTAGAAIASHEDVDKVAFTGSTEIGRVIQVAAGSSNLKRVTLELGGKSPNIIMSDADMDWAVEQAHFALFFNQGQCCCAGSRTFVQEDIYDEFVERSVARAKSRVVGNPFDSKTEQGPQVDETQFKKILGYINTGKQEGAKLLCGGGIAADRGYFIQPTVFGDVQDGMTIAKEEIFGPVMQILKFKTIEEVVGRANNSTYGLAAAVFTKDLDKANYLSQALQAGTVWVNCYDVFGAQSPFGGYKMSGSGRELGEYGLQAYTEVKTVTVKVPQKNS
inactive: [1] 0.075 | [2] -0.049 | [3] -0.106 | Nexturastat A -0.103 | vemurafenib -0.023 | [5] -0.141 | barasertib 0.099 | [7] 0.183 | volasertib 0.033 | epoxomicin -0.176 | [9] -0.014 | [10] -0.015 | rosiglitazone 0.19 | [12] -0.072

ABCA3 (UniProt Q99758)
inactive: [1] -0.029 | [2] 0.011 | [3] -0.008 | [4] -0.035 | Nexturastat A -0.142 | vemurafenib -0.161 | [5] -0.112 | givinostat 0.059 | barasertib 0.196 | [7] -0.155 | volasertib -0.093 | epoxomicin 0 | [8] -0.035 | [9] 0.168 | [10] 0.108 | rosiglitazone -0.172 | [11] -0.013 | [12] -0.263

ASB6 (UniProt Q9NWX5)
Chain of UniProt Q9NWX5 (Q9NWX5 whole entry, looked up): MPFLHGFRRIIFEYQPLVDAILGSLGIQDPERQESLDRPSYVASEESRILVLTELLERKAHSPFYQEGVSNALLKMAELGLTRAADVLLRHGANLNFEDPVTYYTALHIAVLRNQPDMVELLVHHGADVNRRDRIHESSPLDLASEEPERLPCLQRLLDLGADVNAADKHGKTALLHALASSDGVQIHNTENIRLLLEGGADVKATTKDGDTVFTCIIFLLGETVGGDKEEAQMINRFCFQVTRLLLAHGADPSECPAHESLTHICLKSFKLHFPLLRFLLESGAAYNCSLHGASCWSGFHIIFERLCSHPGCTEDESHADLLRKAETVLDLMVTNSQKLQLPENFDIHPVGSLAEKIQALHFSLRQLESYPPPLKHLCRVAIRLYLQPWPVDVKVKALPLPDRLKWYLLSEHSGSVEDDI
inactive: [1] -0.085 | [2] -0.033 | [3] 0.117 | [4] -0.175 | Nexturastat A 0.125 | vemurafenib -0.144 | [5] 0.108 | [6] -0.039 | givinostat 0.108 | barasertib 0.031 | [7] 0.047 | volasertib -0.321 | [13] 0.028 | epoxomicin -0.094 | [8] -0.016 | [9] -0.076 | [10] 0.041 | rosiglitazone 0.067 | [12] -0.083

ALG14 (UniProt Q96F25)
inactive: [2] -0.13 | [3] 0.045 | [4] 0.068 | Nexturastat A -0.479 | vemurafenib -0.053 | [5] 0.052 | [6] -0.131 | givinostat 0.03 | barasertib 0.03 | [7] 0.2 | volasertib 0.11 | [13] -0.077 | epoxomicin 0.382 | [8] -0.014 | [9] -0.215 | [10] 0.062 | rosiglitazone 0.016 | [11] -0.124 | [12] 0.443

ATF1 (UniProt P18846)
inactive: [1] -0.066 | [3] -0.113 | Nexturastat A -0.026 | vemurafenib 0.035 | [5] -0.016 | [6] 0.002 | givinostat 0.003 | barasertib 0.079 | [7] 0 | volasertib 0.109 | [13] -0.065 | epoxomicin 0.17 | [8] 0.005 | [9] 0.035 | [10] 0.002 | rosiglitazone -0.104 | [12] -0.002

AFDN isoform 1 (UniProt P55196)
Chain of UniProt P55196 (P55196 whole entry, looked up): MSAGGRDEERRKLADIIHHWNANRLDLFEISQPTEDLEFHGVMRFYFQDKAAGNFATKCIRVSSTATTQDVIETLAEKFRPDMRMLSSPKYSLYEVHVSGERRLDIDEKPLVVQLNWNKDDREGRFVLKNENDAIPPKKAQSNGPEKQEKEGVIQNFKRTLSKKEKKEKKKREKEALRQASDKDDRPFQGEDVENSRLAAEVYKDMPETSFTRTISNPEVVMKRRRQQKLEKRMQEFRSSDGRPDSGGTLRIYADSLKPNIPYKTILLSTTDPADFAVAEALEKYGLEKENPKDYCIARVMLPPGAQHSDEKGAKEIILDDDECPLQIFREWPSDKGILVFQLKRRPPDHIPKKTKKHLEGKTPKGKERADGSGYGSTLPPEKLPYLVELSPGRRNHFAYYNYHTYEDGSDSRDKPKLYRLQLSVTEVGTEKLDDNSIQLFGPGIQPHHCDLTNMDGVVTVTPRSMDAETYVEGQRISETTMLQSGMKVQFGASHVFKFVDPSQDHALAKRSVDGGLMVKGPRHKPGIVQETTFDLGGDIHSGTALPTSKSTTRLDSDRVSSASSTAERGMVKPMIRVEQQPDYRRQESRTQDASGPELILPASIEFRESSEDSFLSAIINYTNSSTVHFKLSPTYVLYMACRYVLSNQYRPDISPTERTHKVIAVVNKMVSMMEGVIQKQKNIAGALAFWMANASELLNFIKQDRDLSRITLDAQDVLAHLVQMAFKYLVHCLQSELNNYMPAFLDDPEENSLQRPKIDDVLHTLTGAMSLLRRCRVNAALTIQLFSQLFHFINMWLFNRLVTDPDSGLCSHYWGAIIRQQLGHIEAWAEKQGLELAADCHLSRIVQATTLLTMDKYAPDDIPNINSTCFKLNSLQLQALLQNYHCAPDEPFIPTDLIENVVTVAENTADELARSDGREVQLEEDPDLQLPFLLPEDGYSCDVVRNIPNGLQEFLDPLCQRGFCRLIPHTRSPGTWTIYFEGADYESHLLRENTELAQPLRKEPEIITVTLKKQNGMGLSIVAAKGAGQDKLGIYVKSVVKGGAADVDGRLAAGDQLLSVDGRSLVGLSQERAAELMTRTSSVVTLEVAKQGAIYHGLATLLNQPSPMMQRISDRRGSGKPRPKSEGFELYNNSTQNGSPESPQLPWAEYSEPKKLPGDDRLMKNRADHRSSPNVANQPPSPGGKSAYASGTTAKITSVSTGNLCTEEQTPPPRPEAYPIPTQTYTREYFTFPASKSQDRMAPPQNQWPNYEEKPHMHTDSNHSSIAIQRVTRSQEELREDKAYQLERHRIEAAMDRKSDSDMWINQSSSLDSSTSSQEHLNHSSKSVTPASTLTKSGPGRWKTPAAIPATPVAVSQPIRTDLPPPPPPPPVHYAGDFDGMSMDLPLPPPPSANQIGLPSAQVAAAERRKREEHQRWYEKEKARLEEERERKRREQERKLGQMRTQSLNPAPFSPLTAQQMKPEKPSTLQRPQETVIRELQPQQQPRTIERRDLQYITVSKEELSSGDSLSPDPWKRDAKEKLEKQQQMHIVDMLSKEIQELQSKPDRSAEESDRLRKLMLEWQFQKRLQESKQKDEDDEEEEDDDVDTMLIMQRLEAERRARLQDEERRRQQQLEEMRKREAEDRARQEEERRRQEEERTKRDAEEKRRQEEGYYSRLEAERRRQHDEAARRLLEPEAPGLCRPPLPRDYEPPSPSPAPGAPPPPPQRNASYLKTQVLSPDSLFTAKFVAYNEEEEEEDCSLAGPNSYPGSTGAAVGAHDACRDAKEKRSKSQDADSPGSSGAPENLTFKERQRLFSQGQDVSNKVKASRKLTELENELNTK
inactive: [1] 0.035 | [2] 0.083 | [4] 0.03 | Nexturastat A -0.164 | vemurafenib 0.342 | [6] 0.062 | givinostat 0.259 | barasertib -0.045 | [7] -0.019 | epoxomicin 0.064 | [8] -0.104 | [9] -0.075 | [10] -0.069 | rosiglitazone 0.104 | [11] 0.111 | [12] 0.062

ACTR3B (UniProt Q9P1U1)
inactive: [2] -0.046 | [3] -0.05 | [4] 0.198 | vemurafenib 0.019 | [5] 0.014 | givinostat 0.147 | volasertib -0.063 | [13] 0.261 | [8] 0.038 | [9] -0.047 | [10] -0.05 | [12] 0.048

ATXN7L3 isoform 2 (UniProt Q14CW9)
inactive: [1] 0.013 | [2] -0.017 | [4] -0.09 | [6] 0.137 | givinostat -0.046 | barasertib -0.042 | [7] -0.042 | [13] -0.166 | [8] 0.036 | rosiglitazone -0.2

ARL4A (UniProt P40617)
Chain of UniProt P40617 (P40617 whole entry, looked up): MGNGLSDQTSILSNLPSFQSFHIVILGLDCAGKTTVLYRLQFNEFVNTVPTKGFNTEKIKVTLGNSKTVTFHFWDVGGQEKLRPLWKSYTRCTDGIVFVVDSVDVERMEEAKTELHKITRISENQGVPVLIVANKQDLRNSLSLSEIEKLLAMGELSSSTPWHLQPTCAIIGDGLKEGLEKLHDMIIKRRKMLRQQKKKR
inactive: [6] 0.078 | barasertib 0.057 | rosiglitazone 0.063

AP2M1 (UniProt C9JTK4)
inactive: [1] -0.04 | [4] -0.033 | Nexturastat A 0.009 | vemurafenib -0.262 | [6] -0.172 | barasertib -0.079 | [7] 0.03 | [13] -0.051 | epoxomicin 0.027 | [10] -0.243 | rosiglitazone -0.016 | [11] -0.049

BAP18 isoform 3 (UniProt Q8IXM2)
Chain of UniProt Q8IXM2 (Q8IXM2 whole entry, looked up): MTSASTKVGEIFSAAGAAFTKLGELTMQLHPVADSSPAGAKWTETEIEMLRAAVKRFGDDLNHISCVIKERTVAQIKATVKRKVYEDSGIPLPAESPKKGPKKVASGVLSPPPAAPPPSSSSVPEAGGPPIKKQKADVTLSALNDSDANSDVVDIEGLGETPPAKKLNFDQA
inactive: [6] 0.005 | givinostat 0.025 | [8] -0.028 | [9] 0.028 | [12] 0.2

ARFIP1 isoform 2 (UniProt P53367)
Chain of UniProt P53367 (P53367 whole entry, looked up): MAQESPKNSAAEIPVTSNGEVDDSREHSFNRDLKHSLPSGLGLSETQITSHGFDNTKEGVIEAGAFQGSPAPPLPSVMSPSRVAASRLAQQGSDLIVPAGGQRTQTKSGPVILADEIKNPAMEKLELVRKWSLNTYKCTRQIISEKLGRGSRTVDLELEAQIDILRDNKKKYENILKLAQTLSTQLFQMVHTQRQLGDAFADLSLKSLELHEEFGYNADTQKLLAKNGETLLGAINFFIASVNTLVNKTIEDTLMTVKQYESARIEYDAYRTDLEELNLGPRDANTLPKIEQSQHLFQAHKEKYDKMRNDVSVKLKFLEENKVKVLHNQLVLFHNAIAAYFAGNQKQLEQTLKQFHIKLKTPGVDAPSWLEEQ
active: [12] -0.512
inactive: [1] -0.106 | [3] 0.051 | [4] 0.031 | Nexturastat A -0.025 | [5] 0.097 | [6] 0.121 | givinostat 0.061 | barasertib 0.019 | volasertib -0.134 | [13] 0.071 | epoxomicin -0.004 | [8] -0.102 | [9] 0.259 | rosiglitazone 0.088 | [11] -0.124

ATP6V0A1 (UniProt Q93050)
inactive: barasertib -0.095 | rosiglitazone -0.082

AP4S1 (UniProt Q9Y587)
Chain of UniProt Q9Y587 (Q9Y587 whole entry, looked up): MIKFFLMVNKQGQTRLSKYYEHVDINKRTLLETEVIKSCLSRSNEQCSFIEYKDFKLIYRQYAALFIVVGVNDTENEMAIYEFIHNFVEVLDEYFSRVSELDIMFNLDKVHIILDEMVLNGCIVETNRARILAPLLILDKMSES
inactive: [1] 0.033 | [3] -0.017 | [4] -0.007 | Nexturastat A -0.097 | vemurafenib 0.107 | [5] 0.02 | [6] 0.102 | givinostat 0 | barasertib -0.008 | [7] -0.117 | volasertib -0.321 | [13] 0.059 | epoxomicin -0.006 | [8] -0.056 | [10] 0.027 | rosiglitazone 0.024 | [11] 0.078

ADAMTS5 (UniProt Q9UNA0)
inactive: [1] -0.171 | [2] -0.022 | [4] -0.164 | vemurafenib -0.095 | [6] -0.572 | givinostat 0.222 | barasertib 0.02 | [7] 0.011 | [13] -0.211 | [8] -0.092 | [9] -0.16 | [10] 0.045 | rosiglitazone -0.035 | [11] -0.018 | [12] -0.039

BRAF (UniProt P15056)
inactive: [1] 0.15 | [3] 0.02 | [4] -0.01 | Nexturastat A -0.053 | vemurafenib 0.148 | [5] 0.144 | [6] -0.049 | givinostat -0.031 | barasertib 0.022 | [7] 0 | volasertib -0.097 | [13] 0.043 | epoxomicin 0.04 | [8] 0.008 | [9] 0.029 | [10] 0.036 | rosiglitazone 0.034 | [11] -0.039 | [12] -0.07
